The supplement of paper PMC6555819

Experiments:
Assay in all cases: PBM binding z-score (relative to random genomic background probes); higher = stronger binding; sequences stand for … in GC…GCGATTGACAGCGTAGAATGAAGG
[1] = tested on: FXR:RXRa (NR concentration 270 nM, RXRa partner concentration 90 nM)
Method in brief: (§1)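 The probes on custom Agilent 4×180K protein-binding microarrays were double-stranded, with 34-nt variable regions bearing direct-repeat seeds, single-nucleotide variants, half-site ablations and random human genomic background sequences. Incubation lasted 1 h with ligand-free nuclear receptor dimers in PBS pH 7.4, 2% milk, 0.02% Triton X-100, 1 mM DTT, 0.2 mg/mL BSA and 0.4 mg/ml salmon testes DNA. Antibodies against each partner (one per run) detected bound dimers, and fluorescence scans were regression-normalized. Binding z-scores take the random background probes as reference.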

[2] = tested on: LXRa:RXRa (NR concentration 270 nM, RXRa partner concentration 90 nM)
Method in brief: as §1

[3] = tested on: LXRa homodimer (NR concentration 270 nM)
Method in brief: as §1

[4] = tested on: LXRb:RXRa (NR concentration 270 nM, RXRa partner concentration 90 nM)
Method in brief: as §1

[5] = tested on: LXRb homodimer (NR concentration 270 nM)
Method in brief: as §1

[6] = tested on: PPARa:RXRa (NR concentration 270 nM, RXRa partner concentration 90 nM)
Method in brief: as §1

[7] = tested on: PPARg:RXRa (NR concentration 180 nM, RXRa partner concentration 90 nM)
Method in brief: as §1

[8] = tested on: PPARg:RXRa 270nM:90nM, anti-RXR (NR concentration 270 nM, RXRa partner concentration 90 nM)
Method in brief: as §1

[9] = tested on: PPARg:RXRa 30nM:10nM, anti-RXR (NR concentration 30 nM, RXRa partner concentration 10 nM)
Method in brief: as §1

[10] = tested on: PPARg:RXRa 90nM:30nM, anti-RXR (NR concentration 90 nM, RXRa partner concentration 30 nM)
Method in brief: as §1

[11] = tested on: PPARg:RXRa DBDmut IVT, anti-RXR (DBD mutation: RXRa K156A/R161A, NR concentration 270 nM, RXRa partner concentration 90 nM)
Method in brief: as §1

[12] = tested on: PPARg:RXRa IVT, anti-PPARg (NR concentration 270 nM, RXRa partner concentration 90 nM)
Method in brief: as §1

[13] = tested on: PPARg DBDmut:RXRa IVT, anti-PPARg (DBD mutation: PPARg1 K132A/R137A, NR concentration 270 nM, RXRa partner concentration 90 nM)
Method in brief: as §1

[14] = tested on: PPARg DBDmut IVT, anti-PPARg (DBD mutation: PPARg1 K132A/R137A, NR concentration 270 nM)
Method in brief: as §1

[15] = tested on: PPARg homodimer (NR concentration 180 nM)
Method in brief: as §1

[16] = tested on: PXR:RXRa (NR concentration 270 nM, RXRa partner concentration 90 nM)
Method in brief: as §1

[17] = tested on: PXR homodimer (NR concentration 270 nM)
Method in brief: as §1

[18] = tested on: RARa:RXR (NR concentration 270 nM, RXRa partner concentration 90 nM)
Method in brief: as §1

[19] = tested on: RARa homodimer (NR concentration 270 nM)
Method in brief: as §1

[20] = tested on: RARb:RXRa (NR concentration 270 nM, RXRa partner concentration 90 nM)
Method in brief: as §1

Row | Sequence | PBM binding z-score [1] | PBM binding z-score [2] | PBM binding z-score [3] | PBM binding z-score [4] | PBM binding z-score [5] | PBM binding z-score [6] | PBM binding z-score [7] | PBM binding z-score [8] | PBM binding z-score [9] | PBM binding z-score [10] | PBM binding z-score [11] | PBM binding z-score [12] | PBM binding z-score [13] | PBM binding z-score [14] | PBM binding z-score [15] | PBM binding z-score [16] | PBM binding z-score [17] | PBM binding z-score [18] | PBM binding z-score [19] | PBM binding z-score [20]
1 | AGAATGAGGTTATACGTAGAGCAGGGAAGAAAGT | 2.07 | 1.8 | -0.116 | 1.59 | 0.336 | 2.98 | 1.76 | 2.08 | 0.738 | 1.52 | 3.85 | 2.15 | 1.23 | 1.06 | 1.79 | 1.13 | 0.781 | 1.57 | 0.0508 | 1.51
2 | ATAATGAGGTTACCAAAGATCAGGGAAACGCTTG | 1.8 | 6.12 | 0.166 | 3.15 | 0.596 | 3.37 | 3.17 | 3 | 1.2 | 2.35 | 4.27 | 3.93 | 1.55 | 1.88 | 0.591 | 1.51 | 0.204 | 1.93 | 1.22 | 2.14
3 | GCTAGCAGGCCATTTGGGTCACTCACTGACGGGC | 0.237 | -0.137 | -0.55 | -0.212 | -0.64 | 1.16 | 0.358 | 0.596 | -0.357 | 0.202 | 2.26 | 2.51 | -1.21 | -1.1 | 0.122 | 0.354 | -0.0107 | 0.762 | -0.483 | 1.45
4 | CCAGACAAGTGAAAGGTAACTCAGTCTGGTACGC | -0.0838 | 0.254 | -0.234 | 0.206 | -0.315 | 1.07 | 1.42 | 2.61 | 0.692 | 1.77 | -0.0186 | 0.0117 | -0.187 | -0.255 | 0.888 | 0.0621 | -0.0763 | 0.166 | 0.124 | 0.247
5 | CAAACTAGGTCAGGAGGTCAAAGTCCGCTTCCCG | 5.51 | 5.22 | 4.23 | 4.39 | 1.11 | 5.91 | 8.99 | 7.3 | 5.95 | 7.43 | 7.85 | 8.07 | 2.42 | 1.18 | 6 | 5.16 | 2.29 | 6.31 | 1.8 | 4.92
6 | CTTATTAGTTGACCATAAGGGCAACCGAAGCTCG | 0.831 | 0.356 | 0.185 | 0.373 | 0.837 | 0.629 | 0.439 | 0.266 | 0.208 | 0.259 | 0.601 | 0.869 | 1.18 | 1.03 | 0.708 | 0.686 | 0.516 | 0.781 | 1.3 | 1.72
7 | CGTCAAAGTTCAAGGTAACGCAACAGAAAGCAGC | 6.65 | 5.28 | 2.35 | 3.52 | 1.08 | 4.51 | 4.65 | 5.25 | 2.32 | 4.14 | 0.947 | 2.53 | 0.438 | 0.38 | 3.41 | 4.06 | 3.14 | 3.59 | 1.14 | 5.15
